Only some compounds are listed: those with a hit (about 2.2% of all), similar ones and a draw of the others.
TWEAK Fn14 block: inhibitors of TWEAK-Fn14 signaling, primary screen, luciferase reporter cells, uHTS. TWEAK-stimulated Fn14 reporter cells, luciferase luminescence, 8 h. inhibition, % at 10 µM. actives 2% (n = 360,000); in the data active = inhibition above about 50%
TROY NFkB inh: inhibitors of TROY-driven NF-kB signaling, primary screen, Q293 LMP1-TROYcd cells, NF-kB luciferase, uHTS; Q293 LMP1-TROYcd NF-kB luciferase reporter, 4 h; inhibition, % at 10 µM; actives 0.98% (n = 360,000);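 active = compounds whose plate-normalised and pattern-corrected inhibition of the luciferase reporter signal at the single screening dose is 50% or more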
HSP90 inh: HSP90 inhibitors, primary screen, cell lysate, luminescence; inhibition, % at 5.6 µM; Heat shock protein HSP 90 (rabbit reticulocyte lysate; luciferase refolding); Rabbit reticulocyte lysate, luciferase refolding luminescence, 3 h; actives 0.91% (n = 290,000);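 active = inhibition above the screen-wide mean plus 3 SD, computed separately per campaign, cut at about 16% in these data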;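 also: 0% = DMSO wells and 100% = 60 µM geldanamycin wells; inhibitors lower the luminescence because luciferase stays unfolded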
LGR2 inh: inhibitors of bursicon-induced LGR2 CRE-luciferase signal, primary screen, cell-based, HEK293, CRE-luciferase reporter, bursicon stimulation | inhibition, % at 9.99 µM | actives 0.35% (n = 380,000) | Drosophila bursicon receptor LGR2 (rickets) | bursicon-stimulated, 4 h;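 active = drop in luminescence signal, shown as inhibition above about 50% in the replicate tests, limit read from the data, passing the limit was not always enough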;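 also: agonist challenge used bursicon conditioned medium at about half maximal strength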
* hit, by the source's call.

COCCCNc1ncnc2ccc(C)cc12 was read as TWEAK Fn14 block 39, TROY NFkB inh 55* and HSP90 inh -1.
Screening CCN(CC)S(=O)(=O)c1ccc(Cl)c(NC(=S)NC(=O)C2CCCC2)c1 returned TWEAK Fn14 block 56*, TROY NFkB inh 55* and LGR2 inh 13.
`COc1ccc(OC)c(C2=NOC(C(=O)N3CCCc4ccccc43)C2)c1` (stereo not drawn) gave TWEAK Fn14 block 55*, TROY NFkB inh 39 and HSP90 inh 1.
Screening O=C(O)CCc1ccc(-c2cccs2)n1NC(=O)c1ccco1 returned TWEAK Fn14 block 105*, TROY NFkB inh 5, HSP90 inh 5 and LGR2 inh -4.
For COc1cc([N+](=O)[O-])cc(/C=C2/SC(=S)N(Cc3ccccc3)C2=O)c1O the results were TWEAK Fn14 block 70*, TROY NFkB inh 48, HSP90 inh -2 and LGR2 inh 27.
CCOC(=O)CN1C(=O)S/C(=C\c2ccc(-c3cccc(C(=O)O)c3C)o2)C1=O was read as TWEAK Fn14 block -16, TROY NFkB inh -35 and LGR2 inh -43.
For CC(=O)Nc1ccc(C(=O)Nc2ccc(S(=O)(=O)NCC3CCCO3)cc2)cc1 (stereo not drawn) the results were TWEAK Fn14 block -4, TROY NFkB inh -22 and HSP90 inh -3.
For O=C(CSCc1cccc(CSCC(=O)Nc2ccc3ccccc3c2)n1)Nc1ccc2ccccc2c1 the results were TWEAK Fn14 block 67*, TROY NFkB inh 38 and HSP90 inh 12.
Oc1ccc(Cl)cc1CNCc1ccc(Cl)cc1 was read as TWEAK Fn14 block 2, TROY NFkB inh -14 and LGR2 inh -2.
Cc1ccc(S(=O)(=O)c2nc(S(C)(=O)=O)sc2NCC2CCCO2)cc1 (stereo not drawn) was read as TWEAK Fn14 block 87* and HSP90 inh 3.
`CN(C(=O)c1ccco1)c1nc(-c2ccccc2)cs1` gave TWEAK Fn14 block -11, TROY NFkB inh -22, HSP90 inh -3 and LGR2 inh -11.
For Cc1ccc2nccc(C(=O)N3CCCC(N4CCN(c5ccc(F)cc5)CC4)C3)c2c1 (stereo not drawn) the results were TWEAK Fn14 block 7, TROY NFkB inh 76*, HSP90 inh -4 and LGR2 inh 0.
S=c1nc(C2COc3ccccc3O2)[nH][nH]1 (stereo not drawn) was read as TWEAK Fn14 block 5, TROY NFkB inh -7, HSP90 inh 2 and LGR2 inh -1.
Screening CC(Nc1nc(-c2ccc(Cl)cc2)cs1)c1nc2cc(Cl)c(N3CCCCC3)cc2n1CCOCCO (stereo not drawn) returned TWEAK Fn14 block 54*, TROY NFkB inh 40 and LGR2 inh inconclusive.
For Cc1ccc(C(=O)NC(=C(Cl)Cl)S(=O)(=O)c2ccccc2)cc1 the results were TWEAK Fn14 block 84*, TROY NFkB inh -27, HSP90 inh 1 and LGR2 inh -5.
`O=C(OCC12CC3CC(CC(C3)C1)C2)c1ccc(NCc2cc(O)ccc2O)cc1` gave TWEAK Fn14 block 103*, TROY NFkB inh -6 and LGR2 inh 6.
COCC#Cc1ccc2c(c1)O[C@H](CN(C)S(C)(=O)=O)[C@@H](C)CN([C@H](C)CO)S2(=O)=O was read as LGR2 inh -13.
For C[C@H](CO)N1C[C@H](C)[C@H](CN(C)Cc2ccc(C(=O)Nc3ccccc3N)cc2)Oc2ccc(NS(=O)(=O)c3ccc(Cl)cc3)cc2C1=O the results were LGR2 inh -7.
For O=C(Nc1ccc(F)cc1)Nc1nnc(-c2ccncc2)s1 the results were TWEAK Fn14 block 44, TROY NFkB inh 14, HSP90 inh 3 and LGR2 inh 10.
Screening C[C@@H]1CN([C@@H](C)CO)C(=O)c2cccc(NC(=O)CCCCCC(=O)Nc3ccccc3N)c2O[C@@H]1CN(C)C returned LGR2 inh 10.
For O=C(CN1C(=O)c2ccccc2C1=O)c1ccccc1 the results were TWEAK Fn14 block -1, TROY NFkB inh -8 and HSP90 inh -2.
`Cc1cc(/C=C2/C(=O)NN(c3ccccc3)C2=O)c(C)n1-c1ccc(O)cc1` gave TWEAK Fn14 block 88*, TROY NFkB inh 83*, HSP90 inh -2 and LGR2 inh 45.
For C[C@@H]1CN([C@@H](C)CO)C(=O)Cc2cc(NS(=O)(=O)c3cn(C)cn3)ccc2O[C@H]1CN(C)C(=O)NC1CCCCC1 the results were LGR2 inh -17.
Screening O=S(=O)(CCSc1ccccn1)c1nc2ccccc2s1 returned TWEAK Fn14 block 61*, TROY NFkB inh 34, HSP90 inh -3 and LGR2 inh 39.
Screening COc1ccccc1NC(=O)COC(=O)C1CC(=O)N(c2ccc3c(c2)OCCO3)C1 (stereo not drawn) returned TWEAK Fn14 block 64*, TROY NFkB inh 20 and LGR2 inh -8.
CCc1ccc2cccc3c2c1N=CN3C was read as TWEAK Fn14 block 86*, TROY NFkB inh 19 and LGR2 inh -7.
For O=S(=O)(CCSc1nc2ccccc2o1)c1nc2ccccc2s1 the results were TWEAK Fn14 block 91*, TROY NFkB inh 67*, HSP90 inh 2 and LGR2 inh inconclusive.
Screening CO[C@@H]1CN(C)C(=O)c2cc(NC(=O)CC(F)(F)F)ccc2OC[C@H](C)N(C(=O)C2CCOCC2)C[C@@H]1C returned LGR2 inh -12.
Screening COC(=O)c1ccc2nc(C)cc(Nc3ccccc3C)c2c1 returned TWEAK Fn14 block -13, TROY NFkB inh -6, HSP90 inh 5 and LGR2 inh 1.
For O=C(CNC(=O)c1cccs1)c1ccc(Br)cc1 the results were TWEAK Fn14 block 55*, TROY NFkB inh -7, HSP90 inh -1 and LGR2 inh -15.
For O=C1c2ccccc2-c2nnc(-c3ccc(O)cc3)cc21 the results were TWEAK Fn14 block 9, TROY NFkB inh -19, HSP90 inh 11 and LGR2 inh 24.
For CC(C)[C@@H](N)C(=O)NC[C@H]1O[C@@H](n2cnc3c(=O)[nH]c(N)nc32)[C@H](O)[C@@H]1O the results were TWEAK Fn14 block 7, TROY NFkB inh -6 and LGR2 inh -9.
Cc1ccc(NC(=O)Nc2nnc(-c3ccncc3)s2)cc1C was read as TWEAK Fn14 block 82*, TROY NFkB inh 36, HSP90 inh -5 and LGR2 inh inconclusive.
For N#Cc1c(F)cccc1N1CCOCC1 the results were TWEAK Fn14 block 87* and HSP90 inh -3.

Assay outcomes from PubChem.
